The panel holds about 83,000 compounds, 20% with a hit somewhere; the sample as a whole holds those more often.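 The test compound was applied at a single concentration to cells in 96-well plates for 48 hours, and percent growth was recorded.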 Activity calls are given as the source filed them. How the source made its calls: active means growth percent below 10; inactive means the rest.

The test system of one assay is SK-MEL-5 melanoma. The experiment in a line: NCI-60 one-dose screen, 48 h (100 = growth as untreated, 0 = no growth, -100 = all killed). Conditions: 10 µM unless noted.
On to `CCNC(=O)CCCCC(=O)c1c(C)[nH]c(/C=C2\N=C(c3ccc[nH]3)C=C2OC)c1C`, for which the growth is 48% (inactive).
Same read-out and setting: the value for `CC(=O)OCC1OC(OCC2OC(OC(C)=O)C(OC(C)=O)C(OC(C)=O)C2OC(C)=O)C(OC(C)=O)C(OC(C)=O)C1OC(C)=O` (stereo unspecified) was 94.2% (inactive); that for `Clc1ccc([I+]c2ccc(Cl)cc2Cl)c(Cl)c1` was 104% (inactive).
Still for that read-out and setting: the value for `CCC(=O)Oc1cc(/C=C/C(=O)O[C@H]2C[C@H]3CN4CCc5c([nH]c6cc(OC)ccc56)[C@@H]4C[C@@H]3[C@@H](C(=O)OC)[C@@H]2OC)ccc1OC` was 82.9% (inactive); that for `COC1=CC(c2ccc[nH]2)=N/C1=C\c1[nH]c(C)c(C(=O)CCCCC(=O)NCc2ccccc2)c1C` was 43.9% (inactive); that for `COc1ccc(-c2nnc(COc3ccc(NS(=O)(=O)c4ccc(OC)cc4)cc3F)o2)cc1` was 43.9% (inactive).
Still for that read-out and setting: the value for `CN1CCN(c2ccc3cc(-c4nc5ccccc5[nH]4)c(=O)oc3c2)CC1` was 74.6% (inactive); that for `CCC1=C[C@@H]2CN(C1)Cc1c([nH]c3ccccc13)[C@@](C(=O)OC)(c1cc3c(cc1OC)N(C=O)[C@H]1[C@@](O)(C(=O)OC)[C@H](OC(C)=O)[C@]4(CC)[C@@H]5C[C@@H]5CN5CC[C@]31[C@@H]54)C2` was -26.9% (active); that for `O=S(=O)(c1ccccc1)n1ccc(-c2ccc3c(c2)CCO3)n1` was 70.2% (inactive).
`COC1=CC(c2ccc[nH]2)=N/C1=C\c1[nH]c(C)c(CCCn2cc(CCCCCCCCC[C@@H]3Cc4cc(O)ccc4C4CC[C@]5(C)[C@@H](O)CC[C@H]5C43)nn2)c1C` (stereo partly specified): the growth is 35.5% (inactive).
Turning to `CCn1cc(C(=O)O)c(=O)c2cc(F)c(N3CCN(S(=O)(=O)c4ccc(OC)c(OC)c4)CC3)cc21`, the growth is 93.5% (inactive).
Turning to `COc1cc2nc(SCc3cc(OC)c(OC)c(OC)c3)n(Cc3ccccc3)c(=O)c2cc1OC`, the growth was -8.17% (active).
The same measure, in the same setting: the value for `O=[N+]([O-])c1cc(S(=O)(=O)OCC2CO2)ccc1Cl` (stereo unspecified) was 102% (inactive); that for `Nc1c(C(=O)Nc2ccccc2)sc2nc3c(cc12)CCC3` was 68.7% (inactive).
Consider `COc1ccc([N+](=O)[O-])c(/C=C/C(=O)c2ccccn2)c1`, for which the growth is 90% (inactive).
Still for that read-out and setting: the value for `CC(C(=O)n1cc(-c2ccccc2)c(-c2ccccc2)c1)c1ccccc1` (stereo unspecified) was 99.1% (inactive).
Still for that read-out and setting: the value for `CCNCc1ccncc1` was 102% (inactive).
Same read-out and setting: the value for `NCCSC(c1ccccc1)(c1ccccc1)c1ccccc1` was 11.9% (inactive); that for `O=C(O)c1ccc(-n2c(=O)c3ccccc3c3ccccc3c2=O)cc1` was 104% (inactive); that for `COc1cc(/C=C2\C=C(c3ccc(F)cc3)N(Cc3ccccc3)C2=O)cc(OC)c1OC` was 36.1% (inactive).
As to `COc1ccc(/C=C2\C(=O)N(C(=O)c3csc(NC(C)=O)n3)N=C2C)cc1`, the growth is 107% (inactive).
Still for that read-out and setting: the value for `COc1cccc(NC(=O)Cn2cc3c(=O)oc4ccccc4c3n2)c1` was 100% (inactive); that for `CNC(C)=O` was 102% (inactive).
For `C=C1C(=O)O[C@H]2[C@H](O)[C@@H](C)CCC/C(C)=C/CC[C@@]3(C)O[C@@H]3C[C@@H]12`, the growth is 91.5% (inactive).
Consider `CC(=O)Nc1ccc(S(=O)(=O)NC(CCC(=O)Nc2ccc(Cl)cc2)C(=O)O)cc1` (stereo unspecified), for which the growth was 97.7% (inactive).
Same read-out and setting: the value for `Cn1c(C(N)=O)cc2c1-c1nc(NC3CCCCC3)ncc1CCC2` was 95% (inactive); that for `Cc1nc2sccn2c1-c1csc(Nc2ccccc2Cl)n1` was 11.5% (inactive); that for `Cc1ccc(Cn2c(-c3cccs3)nc3ccccc32)cc1` was 82.4% (inactive).
`COC1=CC(c2ccc[nH]2)=N/C1=C\c1[nH]c(C)c(C(=O)CCCCC(=O)Nc2ccccc2)c1C`: the growth was 84.7% (inactive).
On the same count and under the same terms, the value for `COc1ccc(-c2cn[nH]c2-c2cc(OC)c3c(c2)OCCO3)cc1` was 25.4% (inactive); that for `COc1ccc(/C=C/c2nc(N3CCOCC3)c3cc(F)c(F)cc3n2)cc1OC` was -18.1% (active).
For the molecule `O=c1oc2cc(OS(=O)(=O)c3ccc(F)cc3)ccc2c2c1CCCCC2`, the growth is 32.8% (inactive).
Regarding `CCn1cc(C(=O)O)c(=O)c2cc(F)c(N3CCN(S(=O)(=O)c4ccc(Cl)cc4Cl)CC3)cc21`, the growth was -55% (active).
On to `O=C(CN1CCN(c2cc3c(cc2F)c(=O)c(C(=O)O)cn3C2CC2)CC1)Nc1ccc(C(=O)/C=C/c2ccccc2)cc1`, for which the growth is 13.6% (inactive).
Take `O=C(CC(O)c1ccncc1)c1ccccc1` (stereo unspecified): the growth was 88.3% (inactive).
Same read-out and setting: the value for `CCn1cc(C(=O)O)c(=O)c2cc(F)c(N3CCN(S(=O)(=O)c4cccc5ccccc45)CC3)cc21` was -46% (active).
Still for that read-out and setting: the value for `CCN(CC)CCCC(C)N=c1cc(Nc2cc(=NC(C)CCCN(CC)CC)c3cc(OC)ccc3o2)oc2ccc(OC)cc12` (stereo unspecified) was -97.8% (active).
Same read-out and setting: the value for `NC(=S)NN=C1CCCCC1` was 99.2% (inactive).

The test system of the next assay is UACC-62 melanoma. The assay is described as above. Conditions: 10 µM unless noted.
Consider `CCNC(=O)CCCCC(=O)c1c(C)[nH]c(/C=C2\N=C(c3ccc[nH]3)C=C2OC)c1C`, for which the growth is 61.5% (inactive).
Consider `CC(=O)OCC1OC(OCC2OC(OC(C)=O)C(OC(C)=O)C(OC(C)=O)C2OC(C)=O)C(OC(C)=O)C(OC(C)=O)C1OC(C)=O` (stereo unspecified), for which the growth was 92.2% (inactive).
Still for that read-out and setting: the value for `Clc1ccc([I+]c2ccc(Cl)cc2Cl)c(Cl)c1` was 12.3% (inactive); that for `CCC(=O)Oc1cc(/C=C/C(=O)O[C@H]2C[C@H]3CN4CCc5c([nH]c6cc(OC)ccc56)[C@@H]4C[C@@H]3[C@@H](C(=O)OC)[C@@H]2OC)ccc1OC` was 82.9% (inactive); that for `COC1=CC(c2ccc[nH]2)=N/C1=C\c1[nH]c(C)c(C(=O)CCCCC(=O)NCc2ccccc2)c1C` was 89.4% (inactive).
On the same count and under the same terms, the value for `COc1ccc(-c2nnc(COc3ccc(NS(=O)(=O)c4ccc(OC)cc4)cc3F)o2)cc1` was 64.8% (inactive); that for `CN1CCN(c2ccc3cc(-c4nc5ccccc5[nH]4)c(=O)oc3c2)CC1` was 81.6% (inactive).
On to `CCC1=C[C@@H]2CN(C1)Cc1c([nH]c3ccccc13)[C@@](C(=O)OC)(c1cc3c(cc1OC)N(C=O)[C@H]1[C@@](O)(C(=O)OC)[C@H](OC(C)=O)[C@]4(CC)[C@@H]5C[C@@H]5CN5CC[C@]31[C@@H]54)C2`, for which the growth was 18.5% (inactive).
Consider `O=S(=O)(c1ccccc1)n1ccc(-c2ccc3c(c2)CCO3)n1`, for which the growth was 73.1% (inactive).
On the same count and under the same terms, the value for `COC1=CC(c2ccc[nH]2)=N/C1=C\c1[nH]c(C)c(CCCn2cc(CCCCCCCCC[C@@H]3Cc4cc(O)ccc4C4CC[C@]5(C)[C@@H](O)CC[C@H]5C43)nn2)c1C` (stereo partly specified) was 12.9% (inactive).
Same read-out and setting: the value for `CCn1cc(C(=O)O)c(=O)c2cc(F)c(N3CCN(S(=O)(=O)c4ccc(OC)c(OC)c4)CC3)cc21` was 95.2% (inactive).
The same measure, in the same setting: the value for `COc1cc2nc(SCc3cc(OC)c(OC)c(OC)c3)n(Cc3ccccc3)c(=O)c2cc1OC` was 23.4% (inactive).
`O=[N+]([O-])c1cc(S(=O)(=O)OCC2CO2)ccc1Cl` (stereo unspecified): the growth is 111% (inactive).
On the same count and under the same terms, the value for `Nc1c(C(=O)Nc2ccccc2)sc2nc3c(cc12)CCC3` was 69.8% (inactive); that for `COc1ccc([N+](=O)[O-])c(/C=C/C(=O)c2ccccn2)c1` was 94.7% (inactive).
On to `CC(C(=O)n1cc(-c2ccccc2)c(-c2ccccc2)c1)c1ccccc1` (stereo unspecified), for which the growth was 106% (inactive).
On the same count and under the same terms, the value for `CCNCc1ccncc1` was 109% (inactive); that for `NCCSC(c1ccccc1)(c1ccccc1)c1ccccc1` was 29.5% (inactive).
`O=C(O)c1ccc(-n2c(=O)c3ccccc3c3ccccc3c2=O)cc1`: the growth is 105% (inactive).
The same measure, in the same setting: the value for `COc1cc(/C=C2\C=C(c3ccc(F)cc3)N(Cc3ccccc3)C2=O)cc(OC)c1OC` was 71.6% (inactive).
On to `COc1ccc(/C=C2\C(=O)N(C(=O)c3csc(NC(C)=O)n3)N=C2C)cc1`, for which the growth is 108% (inactive).
As to `COc1cccc(NC(=O)Cn2cc3c(=O)oc4ccccc4c3n2)c1`, the growth was 100% (inactive).
On the same count and under the same terms, the value for `CNC(C)=O` was 105% (inactive); that for `C=C1C(=O)O[C@H]2[C@H](O)[C@@H](C)CCC/C(C)=C/CC[C@@]3(C)O[C@@H]3C[C@@H]12` was 89% (inactive).
Take `CC(=O)Nc1ccc(S(=O)(=O)NC(CCC(=O)Nc2ccc(Cl)cc2)C(=O)O)cc1` (stereo unspecified): the growth is 67.5% (inactive).
`Cn1c(C(N)=O)cc2c1-c1nc(NC3CCCCC3)ncc1CCC2`: the growth was 103% (inactive).
`Cc1nc2sccn2c1-c1csc(Nc2ccccc2Cl)n1`: the growth is 46.7% (inactive).
Turning to `Cc1ccc(Cn2c(-c3cccs3)nc3ccccc32)cc1`, the growth was 85.4% (inactive).
On the same count and under the same terms, the value for `COC1=CC(c2ccc[nH]2)=N/C1=C\c1[nH]c(C)c(C(=O)CCCCC(=O)Nc2ccccc2)c1C` was 101% (inactive).
With `COc1ccc(-c2cn[nH]c2-c2cc(OC)c3c(c2)OCCO3)cc1`, the growth was 37.6% (inactive).
`COc1ccc(/C=C/c2nc(N3CCOCC3)c3cc(F)c(F)cc3n2)cc1OC`: the growth is 41.1% (inactive).
Take `O=c1oc2cc(OS(=O)(=O)c3ccc(F)cc3)ccc2c2c1CCCCC2`: the growth is 65.3% (inactive).
For the molecule `CCn1cc(C(=O)O)c(=O)c2cc(F)c(N3CCN(S(=O)(=O)c4ccc(Cl)cc4Cl)CC3)cc21`, the growth was 16.1% (inactive).
On the same count and under the same terms, the value for `O=C(CN1CCN(c2cc3c(cc2F)c(=O)c(C(=O)O)cn3C2CC2)CC1)Nc1ccc(C(=O)/C=C/c2ccccc2)cc1` was 35.5% (inactive); that for `O=C(CC(O)c1ccncc1)c1ccccc1` (stereo unspecified) was 89.3% (inactive).
The same measure, in the same setting: the value for `CCn1cc(C(=O)O)c(=O)c2cc(F)c(N3CCN(S(=O)(=O)c4cccc5ccccc45)CC3)cc21` was 31.2% (inactive); that for `CCN(CC)CCCC(C)N=c1cc(Nc2cc(=NC(C)CCCN(CC)CC)c3cc(OC)ccc3o2)oc2ccc(OC)cc12` (stereo unspecified) was -72.5% (active); that for `NC(=S)NN=C1CCCCC1` was 90% (inactive).

The values are drawn from PubChem BioAssay (NCI).
